In the library only some 13% were active in any assay of this set; here they are far more common.
4-MU autofl: qHTS Assay for Spectroscopic Profiling in 4-MU Spectral Region. compound autofluorescence, 340/450 nm, 4-MU equivalents; hits give high values. max dye-equivalent concentration, M. 59,000 tested, 11% active. AID 589, 2007; in the data active = max dye-equivalent concentration above about 10 nM; inconclusive = mostly about 1.1 nM to 9.6 nM
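Compounds in 100 mM Tris, pH 8.0, incubated 15 min at room temperature, then fluorescence read at 340 nm excitation/450 nm emission. Signal converted to 4-MU dye-equivalent concentration using an on-plate six-point 4-MU standard curve.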
A350 autofl: qHTS Assay for Spectroscopic Profiling in A350 Spectral Region | Compound autofluorescence, 340/450 nm, Alexa 350 dye-equivalents; hits give high values | max dye-equivalent concentration, M | 59,000 tested, 11% active | AID 590, 2007; in the data active = max dye-equivalent concentration above about 10 nM; inconclusive = mostly about 1.1 nM to 9.6 nM
HADH2 inhib: qHTS Assay for Inhibitors of HADH2 (Hydroxyacyl-Coenzyme A Dehydrogenase, Type II); 3-hydroxyacyl-CoA dehydrogenase type-2 (Homo sapiens), Q99714; recombinant HADH2, NADH fluorescence, beta-hydroxybutyryl-CoA; Potency, µM (doses to about 57.1 µM), for inactives: top-dose activity change, negative = inhibition, actives largely listed as inhibitors; 73,000 tested, 3.4% active; note: potency is the fitted concentration of half-maximal effect; % is set by controls: 0 for no effect and ±100 for the full control effect; nearly all actives have a fitted effect of over 60% in size
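20 nM HADH2 + cpd, 15 min RT; add 1 mM NAD+/90 uM beta-hydroxybutyryl-CoA; kinetic fluorescence 360/450 nm, 4 min. Tris-HCl pH 9.0, 0.01% Tween-20.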
HSD17B inhib: qHTS Assay for Inhibitors of HSD17B4, hydroxysteroid (17-beta) dehydrogenase 4 | recombinant HSD17B10, NADH fluorescence kinetic | Potency, µM (titrated, usually from 57.1 µM), for the others: at the highest dose activity change, negative = inhibition, actives largely listed as inhibitors | 75,000 tested, 7.6% active;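 note: the protocol describes HADH2 (HSD17B10) and not the HSD17B4 of the title; potency is the fitted concentration of half-maximal effect; % is set by controls: 0 for no effect and ±100 for the full control effect; nearly all actives have a fitted effect of over 70% in size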
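20 nM HADH2, pH 9.0 Tris/Tween; cpd preinc 15 min RT; start w/ 1 mM NAD+ + 90 uM b-hydroxybutyryl-CoA; kinetic fluor ex360/em450 q30s x 4 min; delta last-first.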
AID923: qHTS Assay for Allosteric/Competitive Inhibitors of Caspase-1: Spectroscopic Profiling in AFC Spectral Region | compound fluorescence, AFC spectral region (405/520 nm) | Potency, µM (doses to about 57.5 µM), for inactives: top-dose fluorescence increase, usual class: activators | 75,000 tested, 1.1% active | AID 923, 2007; note: potency is the fitted concentration of half-maximal effect; 0% is about no effect
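Baseline compound fluorescence (AFC region, 405 nm ex/520 nm em) taken from the intercept of kinetic reads with 50 nM caspase-1 and 5 uM Ac-WEHD-AFC; normalized to an on-plate AFC standard curve; compounds titrated up to 57 uM.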
GBA mod: Glucocerebrosidase; Lysosomal acid glucosylceramidase (Homo sapiens), P04062; purified enzyme, resorufin glucoside fluorescence (screen aimed at inhibitors), 20 min; Potency, µM; 48,000 tested, 1.1% active; in the data active = potency below about 15 µM; inconclusive = mostly about 16 µM to 33 µM;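 note: potency is the fitted concentration of half-maximal effect; the screen sought inhibitors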
Target sequence (P04062 whole entry, looked up): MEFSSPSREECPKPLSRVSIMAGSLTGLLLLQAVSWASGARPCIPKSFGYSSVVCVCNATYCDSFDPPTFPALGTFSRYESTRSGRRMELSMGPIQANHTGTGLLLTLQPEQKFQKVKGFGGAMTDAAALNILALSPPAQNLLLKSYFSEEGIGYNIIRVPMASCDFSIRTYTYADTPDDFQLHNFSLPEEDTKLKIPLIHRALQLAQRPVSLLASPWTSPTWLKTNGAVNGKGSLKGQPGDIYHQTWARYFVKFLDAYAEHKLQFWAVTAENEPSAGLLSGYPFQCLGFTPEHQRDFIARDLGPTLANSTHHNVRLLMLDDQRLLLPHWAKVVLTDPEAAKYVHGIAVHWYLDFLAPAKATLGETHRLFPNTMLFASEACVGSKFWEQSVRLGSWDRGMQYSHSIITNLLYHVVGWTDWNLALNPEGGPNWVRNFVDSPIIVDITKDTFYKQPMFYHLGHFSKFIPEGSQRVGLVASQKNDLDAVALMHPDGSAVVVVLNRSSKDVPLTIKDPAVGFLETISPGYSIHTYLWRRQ
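Compounds titrated against 0.2 nM normal enzyme, 30 uM resorufin beta-D-glucopyranoside substrate, citrate/phosphate buffer with taurocholate and tween-20, pH 5.9. Reaction ran 20 min at room temperature; fluorescence (Ex 548/Em 600) gave AC50.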
An asterisk follows results filed as active; [ ] = remark or other dose. Unless noted, calls come from the whole dose curve; as a rule, active = well fitted curve in the direction sought with a large enough effect; inconclusive = small, poorly fitted or top-dose-only effect, or another doubt; inactive = no such curve, though single readings can be large; an effect the other way counts as inactive or inconclusive.

How did CN(C)c1ccc(-c2cc(Nc3ccc(F)cc3)ncn2)cc1 do in these assays?
4-MU autofl: 5.9e-08M*; A350 autofl: 6.15e-08M*; HADH2 inhib: inconclusive; HSD17B inhib: 15.8µM*; AID923: 7.0%

How did O=C1C2C3C=CC(CO)(O3)C2C(=O)N1c1ccc(-c2ccccc2)cc1 (configuration not stated) do in these assays?
HADH2 inhib: -22.4%; HSD17B inhib: 20µM*; AID923: 0.0%

Results for Fc1ccc(C(c2nnnn2Cc2ccco2)N2CCN(C3CCCCC3)CC2)cc1 (configuration not stated) ?
4-MU autofl: inactive; A350 autofl: inactive; HADH2 inhib: 9.8%; HSD17B inhib: -2.1%; AID923: 0.6%; GBA mod: >76.9

How did O=C(Cc1coc(-c2ccc(F)cc2)n1)N1CCOCC1 do in these assays?
HADH2 inhib: 7.0%; HSD17B inhib: -0.8%; AID923: 2.8%

Results for Cc1nnc(C)n1/N=C/c1cccn1C ?
4-MU autofl: inactive; A350 autofl: inactive

How did CC(C)C1N(C(=O)CN2CCCC2)CCN1S(=O)(=O)c1ccccc1 (configuration not stated) do in these assays?
HADH2 inhib: 1.2%; HSD17B inhib: 5.3%; AID923: 4.3%

How did COc1ccc2[nH]c(I)c(CCNC(C)=O)c2c1 do in these assays?
4-MU autofl: inactive; A350 autofl: inactive; HADH2 inhib: -2.7%; HSD17B inhib: 1.0%; AID923: -6.0%

Results for Cc1ccc(C)c2[nH]c(=O)c(C(c3nnnn3C3CCCC3)N3CCOCC3)cc12 (configuration not stated) ?
4-MU autofl: 3.71e-08M*; A350 autofl: 3.4e-08M*; HADH2 inhib: -27.1%; HSD17B inhib: 31.6µM*; AID923: -2.6%; GBA mod: >76.9

What do the screens show for `O=C(NCCCN1CCOCC1)C1CC(=O)N(C2CCCCC2)C1` (configuration not stated)?
4-MU autofl: 1.01e-08M*; A350 autofl: 1.24e-08M*; HADH2 inhib: 3.1%; HSD17B inhib: 7.5%; AID923: -0.5%; GBA mod: >76.9

Results for Cc1cc(Nc2nc3ccccc3[nH]c2=O)n(-c2ccccc2)n1 ?
4-MU autofl: 3.37e-08M*; A350 autofl: 4.29e-08M*; HADH2 inhib: -10.3%; HSD17B inhib: inconclusive; AID923: 0.4%; GBA mod: >76.9

How did CCOC(=O)Nc1ccc2c(c1)N(C(=O)N1CCN(C)CC1)c1ccccc1S2 do in these assays?
4-MU autofl: inactive; A350 autofl: inactive; HADH2 inhib: 15.6%; HSD17B inhib: 5.9%; AID923: -1.6%

How did Cn1c(=O)c2c(nc(N3CCOCC3)n2CC(=O)c2ccccc2)n(C)c1=O do in these assays?
4-MU autofl: 2.05e-08M*; A350 autofl: 2.23e-08M*; HADH2 inhib: -1.5%; HSD17B inhib: 6.2%; AID923: -1.2%; GBA mod: >76.9

Results for Cc1ccc(C(c2nnnn2CC2CCCO2)N2CCN(C(=O)c3ccco3)CC2)cc1 (configuration not stated) ?
4-MU autofl: 1.12e-08M*; A350 autofl: 1.11e-08M*; HADH2 inhib: 0.1%; HSD17B inhib: -3.5%; AID923: 1.2%; GBA mod: >76.9

How did c1ccc2c(c1)nc(N1CCOCC1)c1nnnn12 do in these assays?
HADH2 inhib: 2.1%; HSD17B inhib: -11.8%; AID923: -2.6%

Results for CN(C)c1ccc(-c2cc(-n3ccnc3)ncn2)cc1 ?
4-MU autofl: 1.87e-08M*; A350 autofl: 2.14e-08M*; HADH2 inhib: 20µM*; HSD17B inhib: 25.1µM*; AID923: 16.4%

How did COc1ccc(Cn2nnnc2C(c2cc3cc(C)ccc3[nH]c2=O)N2CCOCC2)cc1 (configuration not stated) do in these assays?
4-MU autofl: 7.9e-08M*; A350 autofl: 6.99e-08M*; HADH2 inhib: -5.5%; HSD17B inhib: inconclusive; AID923: 2.4%; GBA mod: >76.9

What do the screens show for `CCC(C)(C)n1nnnc1C(c1cc2cc(OC)c(OC)cc2[nH]c1=O)N1CCc2ccccc21` (configuration not stated)?
4-MU autofl: inactive; A350 autofl: inconclusive; HADH2 inhib: 2.2%; HSD17B inhib: -10.5%; AID923: 0.2%; GBA mod: inactive

How did Cn1c(=O)c2c(nc(N3CCCCCC3)n2CC(=O)c2ccccc2)n(C)c1=O do in these assays?
4-MU autofl: inactive; A350 autofl: inactive; HADH2 inhib: 20.6%; HSD17B inhib: -2.5%; AID923: 0.3%; GBA mod: >76.9

What do the screens show for `CCc1cc2c(cc3c(=O)n(CC(=O)N4CCN(c5ccccn5)CC4)nc(CC)n32)s1`?
4-MU autofl: 2.01e-08M*; A350 autofl: 2.6e-08M*; HADH2 inhib: 4.7%; HSD17B inhib: -6.5%; AID923: 0.9%; GBA mod: >76.9

What do the screens show for `CN(CCNC(=O)C1CC(=O)N(c2ccc(F)c(Cl)c2)C1)Cc1ccccc1` (configuration not stated)?
4-MU autofl: inactive; A350 autofl: inactive; HADH2 inhib: -2.3%; HSD17B inhib: -2.4%; AID923: -0.5%; GBA mod: 15.4*

Results for O=C(NCc1ccc2c(c1)OCO2)c1nn(-c2ccccc2)c(=O)c2ccccc12 ?
4-MU autofl: 1.54e-08M*; A350 autofl: 1.59e-08M*; HADH2 inhib: -18.9%; HSD17B inhib: inconclusive; AID923: 1.9%; GBA mod: >76.9

What do the screens show for `Cc1noc(C)c1C(=O)Nc1sc(C)c(C)c1C#N`?
4-MU autofl: inactive; A350 autofl: inactive; HADH2 inhib: -22.3%; HSD17B inhib: -0.8%; AID923: -0.1%; GBA mod: >76.9

How did CN1CCN(c2nc3c(c(=O)n(C)c(=O)n3C)n2Cc2cccc3ccccc23)CC1 do in these assays?
4-MU autofl: 2.09e-08M*; A350 autofl: 1.55e-08M*

Results for O=C(NCc1ccc2c(c1)OCO2)c1ccc(-c2ccc(Cl)cc2)o1 ?
4-MU autofl: inactive; A350 autofl: inactive; HADH2 inhib: inconclusive; HSD17B inhib: 25.1µM*; AID923: -1.2%; GBA mod: >76.9

From PubChem BioAssay
